Compound activity as filed in PubChem BioAssay.
A selection: hits, their analogues and other compounds. The true share with any hit is near 7.4%.
Hedgehog inh: Sonic Hedgehog pathway inhibition; inhibition, % (test concentration not listed); Shh-LIGHT2 Gli-luciferase reporter, 30 h; AID 2313; actives 2.1% (n = 22,000);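 active = mean inhibition across valid replicates above about 65%, limit read from the data; inconclusive = mean under the limit, yet half or more replicates past it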;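 note: pathway switched on by Shh-conditioned medium diluted 1 in 25 in low serum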
PD-1 reversal: activators reversing PD-1 mediated T-cell inhibition. AID 2316. primary human CD4 T cells, PD-L1 beads, CellTiter-Glo 96 h. 29,000 tested, under 10 active. activation, % (test concentration not listed); call rule not given here;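 note: 0% = median vehicle wells and 100% = positive control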
YB-1 expression: YB-1 expression inhibition; U2OS, qRT-PCR YB-1 vs CDIP delta delta Cp, 16 h; active compounds read high; zero = DMSO, each unit about twofold; delta delta Cp (YB-1 minus CDIP) (test concentration not listed); actives 0.37% (n = 30,000); AID 434959;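 active = delta delta Cp rounded down to an integer at or above 3, about 3 SD of DMSO wells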;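 note: higher means less YB-1 transcript or more CDIP transcript relative to DMSO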
MITF inhib: blocks MITF activity; inhibition, % (concentration not given with the values); actives 0.28% (n = 37,000); AID 2240; TRPM1 promoter luciferase, luminescence, 24 h; in the data active = inhibition above about 85%; inconclusive = no clear call, values can overlap the other calls; inactive = below about 68%;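 note: human melanocyte line stably carrying TRPM1 promoter luciferase reporter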
NOMO-1 viab: STK33 inhibitor candidate reducing NOMO-1 cell viability; inhibition, % (test concentration not listed); actives 7.5% (n = 37,000); NOMO-1 AML viability, CellTiter-Glo luminescence, 72 h; in the data active = inhibition above about 80%; inconclusive = no clear call, values can overlap the other calls
Active calls of the source: *; u = inconclusive; x = no result given.

SMILES | Hedgehog inh | PD-1 reversal | YB-1 expression | MITF inhib | NOMO-1 viab
CCCCCCC/C=C/C(=O)CCc1ccc(O)c(OC)c1 | -3 | 0 | 0.27 | 5 | 116*
COc1ccc(S(=O)(=O)Nc2ccc3c(c2)C(=O)N([C@H](C)CO)C[C@H](C)[C@H](CN(C)C(=O)Nc2ccc(C(F)(F)F)cc2)OCCCC[C@@H](C)O3)cc1 | -22 | -6 | 0.58 | 32 | 134*
C[C@@H]1CN([C@H](C)CO)C(=O)c2cc(NC(=O)NC3CCCCC3)ccc2O[C@@H]1CN(C)Cc1ccc(Oc2ccccc2)cc1 | 91* | -4 | 0.27 | 11 | 64
C[C@@H]1CN([C@H](C)CO)C(=O)Cc2cc(NC(=O)NC3CCCCC3)ccc2O[C@@H]1CN(C)Cc1ccccc1 | 19 | -1 | 0.33 | 11 | 42
COc1ccc(S(=O)(=O)N(C)C[C@H]2OCCCC[C@@H](C)Oc3ccc(NS(=O)(=O)c4ccc(Cl)cc4)cc3C(=O)N([C@H](C)CO)C[C@@H]2C)cc1 | 35 | x | -0.23 | 24 | 65
C[C@H](CO)N1C[C@H](C)[C@H](CN(C)Cc2ccc(-c3ccccc3)cc2)Oc2ccc(NC(=O)NC3CCCCC3)cc2CC1=O | -14 | -3 | 0.3 | 12 | 87*
O=C(Nc1ccccc1)/C(=C/c1ccccc1)NC(=O)c1ccccc1 | -19 | 1 | 0.21 | 7 | 15
N#Cc1cc(C#N)c(SCC(=O)NCc2ccco2)nc1N | -36 | 0 | -0.52 | -6 | u
CCOC(=O)c1c(CN2CCCCC2)n(-c2ccccc2)c2ccc(OC(C)=O)cc12 | 46 | -5 | -0.22 | -16 | 27
N#Cc1c(-c2ccccc2Cl)cc(C2CC2)nc1N | 2 | -4 | 0.31 | 5 | 3
C[C@H](CO)N1C[C@H](C)[C@H](CN(C)Cc2ccc(C(=O)Nc3ccccc3N)cc2)Oc2c(NC(=O)C3CCCCC3)cccc2C1=O | x | -2 | 0.059 | -13 | 127*
CCCCCCCCNC(C)C(O)c1ccc(SC(C)C)cc1 (configuration not stated) | 57 | x | -0.12 | 11 | 120*
CSC(=O)OCC1=C[C@H](O)[C@@H]2C(C(=O)O)=CO[C@@H](OC3OC(CO)C(O)C(O)C3O)[C@H]12 (some centres not stated) | -20 | 2 | 4.1* | 17 | 18
COC(=O)C1CCCN1S(=O)(=O)c1ccccc1 (configuration not stated) | -8 | 0 | -0.15 | -3 | 93*
C[C@H]1CN([C@@H](C)CO)C(=O)c2cccc(NC(=O)CCCCCC(=O)Nc3ccccc3N)c2O[C@H]1CN(C)S(=O)(=O)c1ccccc1 | x | 0 | -0.62 | -1 | 65
C[C@H](CO)N1C[C@H](C)[C@H](CN(C)Cc2ccc3c(c2)OCO3)Oc2ccc(NC(=O)Nc3ccc(C(F)(F)F)cc3)cc2C1=O | 8 | 0 | 0.18 | 1 | 99*
O=C(Nc1ccccc1)Nc1ccc2nnsc2c1 | -63 | 1 | -0.53 | -20 | 83*
C[C@@H]1CN([C@H](C)CO)C(=O)c2cccc(NC(=O)Nc3ccc(C(F)(F)F)cc3)c2O[C@@H]1CN(C)C(=O)Nc1ccc2c(c1)OCO2 | -12 | -3 | 0.35 | 10 | 112*
C[C@H]1CN([C@@H](C)CO)C(=O)c2cc(NC(=O)Nc3ccc(F)cc3)ccc2O[C@H]1CN(C)Cc1ccc2c(c1)OCO2 | -25 | -1 | -0.037 | 7 | 92*
C[C@H](CO)N1C[C@H](C)[C@H](CN(C)C(=O)Nc2ccccc2)Oc2ccc(NC(=O)Nc3ccc(C(F)(F)F)cc3)cc2C1=O | 14 | -4 | 0.75 | 45 | 103*
O=C(CCCN1C(=O)c2cccc3cccc(c23)C1=O)Nc1ccccc1[N+](=O)[O-] | x | 2 | x | 1 | 6
O=C(COc1cc(O)c2c(=O)c3ccccc3oc2c1)c1cccc([N+](=O)[O-])c1 | x | 0 | x | -7 | -10
C[C@H]1CN([C@@H](C)CO)C(=O)Cc2cc(NC(=O)Nc3ccc(C(F)(F)F)cc3)ccc2O[C@H]1CN(C)S(=O)(=O)c1cccs1 | 4 | -4 | -0.22 | 38 | 128*
CCN(CC(=O)Nc1ccccc1SC)S(=O)(=O)c1ccc2ccccc2c1 | x | 0 | x | -8 | 9
COC(=O)C(Cc1c[nH]c2ccccc12)NS(=O)(=O)c1cccc2nonc12 (configuration not stated) | -23 | 1 | 0.2 | 3 | -16
CN(/N=C/c1ccccc1)C1=NS(=O)(=O)c2ccccc21 | x | 1 | 0.073 | -1 | 45
Cc1nnc(SCc2nc(N)nc(Nc3ccc4ccccc4c3)n2)s1 | x | -3 | x | -99 | 40
C[C@@H]1CN([C@H](C)CO)C(=O)c2cc(NC(=O)Nc3ccc(C(F)(F)F)cc3)ccc2O[C@@H]1CN(C)Cc1ccc2c(c1)OCO2 | x | 0 | 0.057 | -10 | 49
C[C@@H]1CN([C@@H](C)CO)C(=O)c2cccc(NC(=O)c3ccncc3)c2O[C@@H]1CN(C)Cc1ccc(C(=O)Nc2ccccc2N)cc1 | x | -1 | -0.44 | 0 | 128*
